Test results published in PubChem BioAssay (NCATS).
Records with an inconclusive call do not appear. Calls of active or inactive are those of the source. Unless noted, the rule behind the calls is not given here.

Experiments:
[1] = qHTS profiling for inhibitors of Plasmodium falciparum (DD2) proliferation (AID 743323); conditions: lower = more inhibition; at 28.7 µM (top of the series)
Method in brief: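 P. falciparum Dd2-infected erythrocytes (0.3% parasitemia, 2.5% hematocrit) exposed 72 h at 37 C, 5% CO2. Lysis with SYBR Green, overnight at room temperature, fluorescence 485/535 nm; normalized to 0.29 uM artemisinin and DMSO.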

[2] = qHTS profiling for inhibitors of Plasmodium falciparum (HB3) proliferation (AID 743324; active = well fitted curve in the direction sought with a large enough effect; an effect the other way counts as inactive or inconclusive;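 note: 100% = DMSO vehicle wells and 0% = artemisinin-treated control wells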); conditions: Plasmodium falciparum HB3 blood-stage proliferation; at 28.7 µM (top of the series)
Method in brief: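 SYBR Green fluorescence (485 ex/535 em) of lysed cultures, incubated overnight at room temperature in the dark, quantifies parasite DNA. Infected erythrocytes at 0.3% parasitemia and 2.5% hematocrit were exposed 72 h; values normalized to DMSO and 0.29 uM artemisinin controls.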

[3] = qHTS profiling of the MIPE4 collection as inhibitors of Plasmodium falciparum (DD2) proliferation (AID 743345); conditions: P. falciparum Dd2 in erythrocytes, SYBR Green DNA, 72 h; at 28.5 µM (top of the series) unless noted
Method in brief: (§1)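 Parasite DNA was quantified by SYBR Green I fluorescence (ex 485, em 535 nm) after overnight lysis in saponin/Triton buffer at room temperature. Cultures at 0.3% parasitemia and 2.5% hematocrit were first exposed to compound for 72 h at 37 C; signals were normalised to artemisinin (0.29 uM) and vehicle wells.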

[4] = qHTS profiling of the MIPE4 collection as inhibitors of Plasmodium falciparum (DD2) proliferation (Rep 2) (AID 743346); conditions: P. falciparum Dd2 in erythrocytes, SYBR Green DNA, 72 h; at 28.5 µM (top of the series) unless noted
Method in brief: as §1

[5] = qHTS profiling of the MIPE4 collection as inhibitors of Plasmodium falciparum (HB3) proliferation (AID 743347);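 note: plate controls were DMSO vehicle wells for no effect and artemisinin wells for full effect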; conditions: P. falciparum HB3 in erythrocytes, SYBR Green DNA, 72 h; at 28.5 µM (top of the series) unless noted
Method in brief: as §1

[6] = High-throughput drug toxicity screening in the BPDCN cell line Gen2.2 (AID 1224824); conditions: Gen2.2 BPDCN cells; at 45.8 µM (top of the series) unless noted;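 note: cells exposed to compounds for 48 h before reading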
Method in brief: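 Gen2.2, 500 cells/well, phenol red-free RPMI/10% FBS/Pen-Strep; 48 h cpd, 37 °C/5% CO2; CTG lum, 15 min RT. Norm: DMSO = 100%, bortezomib 9.2 uM final = 0%.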

[7] = High-throughput drug toxicity screening in the BPDCN cell line Cal-1 (AID 1224825); conditions: Cal-1 BPDCN cell viability, qHTS; at 45.8 µM (top of the series) unless noted
Method in brief: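 CellTiter-Glo luminescence after 48 h compound exposure; percent activity scaled with DMSO as 100% and bortezomib (9.2 uM final) as 0%. Cal-1 cells seeded at 500/well in RPMI, 10% FBS, no phenol red.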

[8] = qHTS profiling of the MIPE4 collection as inhibitors of Plasmodium falciparum (3D7) proliferation (AID 743344);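 note: scaled between DMSO vehicle wells and 0.29 µM artemisinin as full inhibition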; conditions: P. falciparum 3D7 in erythrocytes, SYBR Green DNA fluorescence, 72 h; at 28.5 µM (top of the series) unless noted
Method in brief: as §1

[9] = qHTS Assay for Identifying Gametocytocidal Compounds (AID 743244; active = well fitted curve in the direction sought with a large enough effect; an effect the other way counts as inactive or inconclusive;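 note: % is set by controls: 0 for no effect and ±100 for the full control effect; actives lower the fluorescent signal which means gametocytes are killed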); conditions: P. falciparum 3D7 stage III-V gametocytes, alamarBlue, 72 h; max response: stronger effect = lower value
Method in brief: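 Fluorescence at Ex 525/Em 598 nm, recorded 24 h after alamarBlue addition, reports residual metabolic activity of 3D7 gametocytes (stages III–V) following 72 h compound exposure at 37 °C, 5% CO2.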

[10] = qHTS profiling for inhibitors of Plasmodium falciparum (3D7) proliferation (AID 743322);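 note: infected erythrocytes exposed to compound for 72 h before lysis; 100% = DMSO vehicle wells and 0% = 0.29 µM artemisinin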; conditions: P. falciparum 3D7 proliferation; at 28.7 µM (top of the series)
Method in brief: as §1

Structure (SMILES)	activity, percent of control [1]	remaining proliferation (% of control), lower = more inhibition [2]	parasite growth remaining, % of DMSO control (lower = more inhibition) [3]	parasite growth, % of control (lower = inhibition) [4]	growth, % of control [5]	cell viability, % of control (lower = more cytotoxic) [6]	viability (% of control) [7]	parasite growth, % of DMSO control [8]	max response [9]	remaining parasite growth % (stronger effect = lower value) [10]
Cc1cn(-c2cc(NC(=O)c3ccc(C)c(Nc4nccc(-c5cccnc5)n4)c3)cc(C(F)(F)F)c2)cn1	12.7%	2.94%	8.07%	27.3%	7.2%	231%	101%	–	–	–
O=C1CCC[C@@H]2[C@H]3CCC[N+]4([O-])CCC[C@@H](CN12)[C@@H]34 (stereo not given in full)	–	–	33.8%	61.6%	68.6%	92.5%	100%	64.9%	–	–
CNc1nccc(-c2cccnc2Oc2cc(C(=O)Nc3cccc(C(F)(F)F)c3)ccc2C)n1	13.8%	3.23%	31.1%	19.8%	7.15%	13%	15.7%	6.2%	8.44% (inactive)	5.98%
c1cc(-c2cnn3cc(-c4ccc(OCCN5CCCCC5)cc4)cnc23)ccn1	13.9%	12%	–	10.1%	4.45%	2.64%	3.8%	–	–	6.04%
CC1(C)CCC(c2ccc(Cl)cc2)=C(CN2CCN(c3ccc(C(=O)NS(=O)(=O)c4ccc(N[C@H](CCN5CCOCC5)CSc5ccccc5)c(S(=O)(=O)C(F)(F)F)c4)cc3)CC2)C1	2.76%	-0.0239%	8.31%	16.8%	9.9%	7.3%	16.1%	–	–	0.209%
COc1cc(OC2CCN(C)CC2)ccc1Nc1ncc2c(n1)n(C1CCCC1)c(=O)n2C	3.56%	1.94%	9.37%	18.2%	7.29%	6.18%	3.73%	–	–	–
